Experiment [1] relates to Human papillomavirus type 1a protein E7 (residues 44-93). The experiment can be described thus: small molecules binding HPV E7 44-93 – biochemical, small-molecule microarray, residues 44-93, 635 nm fluorescence, primary screen (AID 1108).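 Note: E7 fragment applied at 1 µg/mL in TBST for 1 h at 4 C; score combines spot fluorescence with its signal to noise ratio.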 The settings on record: fluorescence 635 nm, higher = more signal.
Experiment [2] can be described thus: hepatitis C replication reporter changes, two-sided – Huh7 cells, luciferase reporter, HCV replication inhibitor project, primary screen (AID 1109).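 Note: huh7 hepatoma cells harbouring a luciferase neomycin HCV replicon reporter; luciferase luminescence as measure of HCV replicon replication; test concentration not given here.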 Particulars: Huh7 HCV replicon luciferase reporter, 48 h; higher = more signal.
The target in experiment [3] is Left-right determination factor 2 (Homo sapiens) (UniProt O00292). The experiment can be described thus: small molecules binding LEFTY2 protein – biochemical, small-molecule microarray, 635 nm fluorescence scan, primary screen (AID 1110). The settings on record: higher = more signal.
Chain of Left-right determination factor 2 (Homo sapiens) (O00292 whole entry, looked up): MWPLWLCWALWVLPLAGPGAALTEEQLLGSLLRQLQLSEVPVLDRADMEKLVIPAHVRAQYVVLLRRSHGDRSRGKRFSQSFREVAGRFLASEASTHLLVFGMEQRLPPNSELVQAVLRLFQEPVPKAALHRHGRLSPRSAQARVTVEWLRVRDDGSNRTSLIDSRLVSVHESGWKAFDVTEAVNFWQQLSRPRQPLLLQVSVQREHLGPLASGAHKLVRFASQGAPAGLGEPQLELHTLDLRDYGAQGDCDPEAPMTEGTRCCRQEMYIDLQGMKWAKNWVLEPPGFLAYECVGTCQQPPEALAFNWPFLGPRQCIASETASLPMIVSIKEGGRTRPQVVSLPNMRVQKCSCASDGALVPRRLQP
Experiment [4] addresses Calmodulin-1 (Homo sapiens) (UniProt P0DP23). The experiment can be described thus: small molecules binding calmodulin-1 with EGTA – biochemical, small-molecule microarray, Cy5-labelled CALM1, profiling panel (AID 1111).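 Note: labelled calmodulin applied in Tris saline Tween buffer holding calcium plus EGTA and DTT.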 The settings on record: Cy5-CALM1 binding fluorescence, higher = more signal.
Experiment [5] shares this target. The experiment can be described thus: small molecules binding Ca-loaded calmodulin-1 – biochemical, small-molecule microarray, Cy5-labelled CALM1, plus calcium, artefact control for SMM control-protein annotation, profiling panel (AID 1112).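 Note: score merges spot fluorescence with signal to noise from triplicate slides.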 Particulars: Cy5-CALM1 binding fluorescence, higher = more signal.
Experiment [6] in a line: probe aWnt5a binding to arrayed compounds – biochemical, biotinylated probe, 635/667 nm fluorescence, primary screen (AID 1113).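 Note: score merges 667 nm fluorescence intensity with signal-to-noise per printed feature.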 Particulars: small-molecule microarray, higher = more signal.
A short description of experiment [7]: probe aShh binding to arrayed compounds – biochemical, biotinylated probe, 635/667 nm fluorescence, primary screen (AID 1114).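 Note: probe is biotin-labelled aShh protein from a stem cell growth factor screen; measures binding of labelled protein to compounds printed on the slide; score merges feature fluorescence at 667 nm with signal-to-noise.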 The settings on record: small-molecule microarray, higher = more signal.
Experiment [8] in a line: probe aNog binding to arrayed compounds – biochemical, biotinylated probe, 635/667 nm fluorescence, primary screen (AID 1115).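 Note: probe is biotinylated aNog protein used at 0.15 µg/mL for 1 h at 4 C; z-score combines 667 nm fluorescence of each spot with its signal to noise.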 Particulars: small-molecule microarray, higher = more signal.
The target of experiment [9] is Torsin-1A-interacting protein 1 (Homo sapiens) (UniProt Q5JTV8). The experiment in a line: compound microarray binding of lysate hLAP1 – cell lysate, small-molecule microarray, COS7 lysate, 635/667 nm fluorescence, primary screen (AID 1116). Particulars: 635 nm fluorescence, higher = more signal.
Chain of Torsin-1A-interacting protein 1 (Homo sapiens) (Q5JTV8 whole entry, looked up): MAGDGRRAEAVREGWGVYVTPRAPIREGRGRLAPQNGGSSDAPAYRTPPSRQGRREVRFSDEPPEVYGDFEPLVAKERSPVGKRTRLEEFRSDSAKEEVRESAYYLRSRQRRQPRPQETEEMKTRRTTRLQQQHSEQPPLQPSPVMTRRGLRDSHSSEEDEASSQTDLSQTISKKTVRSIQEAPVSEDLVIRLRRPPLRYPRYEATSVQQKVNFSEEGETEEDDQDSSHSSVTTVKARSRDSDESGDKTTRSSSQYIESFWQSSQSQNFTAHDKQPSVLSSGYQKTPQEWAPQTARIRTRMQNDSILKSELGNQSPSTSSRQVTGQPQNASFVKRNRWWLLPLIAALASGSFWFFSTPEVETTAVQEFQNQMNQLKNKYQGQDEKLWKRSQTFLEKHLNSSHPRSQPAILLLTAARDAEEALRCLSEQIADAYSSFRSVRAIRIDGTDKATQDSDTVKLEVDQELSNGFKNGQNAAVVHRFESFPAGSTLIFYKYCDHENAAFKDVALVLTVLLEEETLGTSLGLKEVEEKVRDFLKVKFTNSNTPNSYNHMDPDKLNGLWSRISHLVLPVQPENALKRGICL
Experiment [10] has as its target Alpha-bungarotoxin (Bungarus multicinctus) (UniProt P60615). The experiment can be described thus: compounds binding labelled alpha-BTX control protein – biochemical, small-molecule microarray, Alexa647 label, 635/667 nm fluorescence, artefact control for SMM control protein annotation, profiling panel (AID 1117). Particulars: alpha-BTX-A647 binding fluorescence, higher = more signal.

Experiment [11] concerns the target Albumin (Bos taurus) (UniProt P02769). The experiment can be described thus: compounds binding labelled BSA control protein – biochemical, small-molecule microarray, Alexa647 label, 635/667 nm fluorescence, artefact control for SMM control protein annotation, profiling panel (AID 1118).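 Note: score merges 667 nm emission intensity and signal-to-noise per printed compound spot.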 The settings on record: BSA-A647 binding, fluorescence 635 nm, higher = more signal.

The nature of experiment [12]: probe aXIP binding to arrayed compounds – biochemical, NeuroSMM set, 635/667 nm fluorescence, primary screen (AID 1119).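 Note: probe is the protein aXip251-270 applied at 1 µg/mL to compound-printed slides; binding of probe to printed compounds measured as 667 nm fluorescence plus signal to noise.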 Particulars: small-molecule microarray, higher = more signal, called active from +8 up or from −8 down.
Experiment [13] in a line: probe aNOTCH3 binding on compound microarray – biochemical, small-molecule microarray, 635/667 nm fluorescence, primary screen (AID 1120).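 Note: probe is a biotin-tagged antibody raised against NOTCH3 rather than NOTCH3 protein; score merges spot fluorescence near 667 nm with spot signal to noise.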 Particulars: higher = more signal.
A short description of experiment [14]: probe aNOTCH2 binding on compound microarray – biochemical, small-molecule microarray, 635/667 nm fluorescence, primary screen (AID 1121).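 Note: score merges feature fluorescence read at 667 nm with its signal to noise.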 The settings on record: higher = more signal.
In experiment [15] the target is Carbonic anhydrase 2 (Homo sapiens) (UniProt P00918). The experiment in a line: compounds binding carbonic anhydrase 2 – biochemical, small-molecule microarray, Alexa647-labelled CAII, profiling panel (AID 1122). The settings on record: CAII-A647 binding fluorescence, higher = more signal.
A short description of experiment [16]: COS7 lysate on small-molecule microarray, probe aHis, 635 nm (AID 1123).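 Note: z-score combines 667nm fluorescence intensity with signal-to-noise per printed compound spot.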 The settings on record: COS7 cell lysate, fluorescence, higher = more signal.
A short description of experiment [17]: probe aLAP1 signal on lysate-treated microarray – cell lysate, small-molecule microarray, COS7 lysate, primary screen (AID 1124).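 Note: lysate comes from COS7 cells expressing LAP1 and is applied at 0.3 µg/mL; score merges spot fluorescence near 667 nm with signal-to-noise over triplicate slides.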 The settings on record: probe aLAP1, fluorescence, higher = more signal.
Experiment [18] has as its system Sam68 (KHDRBS1). The experiment can be described thus: compounds binding KHDRBS1 protein – biochemical, small-molecule microarray, 635 nm fluorescence, primary screen (AID 1125).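 Note: score merges 667 nm channel intensity with signal to noise over triplicate slides.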 The settings on record: higher = more signal.
Experiment [19] deals with Chordin-like protein 2 (CHRDL2). The experiment in a line: compounds binding chordin-like 2 – biochemical, small-molecule microarray, 635 nm fluorescence, primary screen (AID 1126).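 Note: printed compound slides probed with Chrdl2 protein at 4 µg/mL for 1 h at 4 C; score merges 667 nm emission intensity with signal to noise over three replicate slides.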 Particulars: fluorescence 635 nm, higher = more signal.
Experiment [20] addresses Concanavalin-A (Canavalia ensiformis) (UniProt P02866). The experiment in a line: compounds binding concanavalin A lectin – biochemical, small-molecule microarray, Alexa647 label, 635 nm, artefact control for SMM control protein annotation, primary screen (AID 1127).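 Note: z combines 667 nm emission intensity with signal-to-noise across three replicate slides.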 Particulars: ConA-A647 binding fluorescence, higher = more signal.

Active and inactive are the calls of the source.

This note sets out measurements from PubChem BioAssay.

Chain of Alpha-bungarotoxin (Bungarus multicinctus) (P60615 whole entry, looked up): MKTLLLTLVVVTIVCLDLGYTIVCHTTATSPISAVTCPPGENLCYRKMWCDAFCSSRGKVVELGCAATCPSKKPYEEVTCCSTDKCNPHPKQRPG
Chain of Albumin (Bos taurus) (P02769 whole entry, looked up): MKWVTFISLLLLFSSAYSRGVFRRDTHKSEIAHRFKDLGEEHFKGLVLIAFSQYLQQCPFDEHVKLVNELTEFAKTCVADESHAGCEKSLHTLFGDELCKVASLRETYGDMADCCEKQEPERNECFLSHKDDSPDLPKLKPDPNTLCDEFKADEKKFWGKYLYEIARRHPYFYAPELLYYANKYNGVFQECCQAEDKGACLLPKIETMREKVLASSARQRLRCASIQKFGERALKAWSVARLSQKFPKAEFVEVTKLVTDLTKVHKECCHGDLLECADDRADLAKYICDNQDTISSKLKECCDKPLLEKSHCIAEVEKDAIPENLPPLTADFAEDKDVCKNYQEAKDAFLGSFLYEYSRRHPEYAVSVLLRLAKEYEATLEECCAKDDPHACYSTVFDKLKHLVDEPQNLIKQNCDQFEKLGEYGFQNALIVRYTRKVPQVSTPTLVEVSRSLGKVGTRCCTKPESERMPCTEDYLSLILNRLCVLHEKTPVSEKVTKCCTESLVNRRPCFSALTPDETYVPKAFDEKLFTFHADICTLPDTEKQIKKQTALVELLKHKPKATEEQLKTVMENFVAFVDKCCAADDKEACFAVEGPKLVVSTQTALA
Chain of Concanavalin-A (Canavalia ensiformis) (P02866 whole entry, looked up): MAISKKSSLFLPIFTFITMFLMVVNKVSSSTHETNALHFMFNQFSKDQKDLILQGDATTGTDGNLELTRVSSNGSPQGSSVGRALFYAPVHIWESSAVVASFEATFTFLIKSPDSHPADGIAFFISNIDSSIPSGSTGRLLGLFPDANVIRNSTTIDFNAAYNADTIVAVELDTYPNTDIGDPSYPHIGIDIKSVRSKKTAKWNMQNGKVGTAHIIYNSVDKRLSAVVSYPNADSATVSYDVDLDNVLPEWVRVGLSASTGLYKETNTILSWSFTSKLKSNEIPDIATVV

For `O=C1C2C=CC(C(O)c3ccc(-c4ccccc4)s3)N(n3cnnc3)C2C(=O)N1Cc1ccccc1` (stereo not given), the composite z-score is 0.423 in experiment [1]; -0.253 in experiment [3]; -0.164 in experiment [4]; -0.377 in experiment [5]; -0.096 in experiment [6]; 0.0062 in experiment [7]. Besides, the composite z-score in experiment [8] is 0.141; in [9] it was 0.585; in [10] it was 0.399; in experiment [11], -0.314; in experiment [13], 0.0519; in experiment [14], -0.0467. The composite z-score in experiment [15] was 0.465; in experiment [16] it was 0.942; in experiment [17], 0.253; in [18] it was 0.145; in [19], -0.42; in experiment [20], 0.615. Also, the z-score in [2] was -0.602. Also, the composite Z-score in experiment [12] is -0.34 (inactive).

For `CCOC(=O)C1=C[C@@H](C(C)C)N(S(=O)(=O)c2ccc(C)cc2)[C@H]1c1ccc(C(C)C)cc1`, the composite z-score was 1.35 in experiment [1]; 0.524 in experiment [3]; 1.33 in experiment [4]; -0.144 in experiment [5]; -0.0735 in [6]; -0.138 in [7]. Also, the composite z-score is -0.58 in experiment [8]; 0.324 in experiment [9]; 1.1 in [10]; 0.822 in experiment [11]; 0.0538 in [13]; -0.0148 in [14]. In addition, the composite z-score in [15] amounted to 0.39; in [16] it was 1.81; in experiment [17], 0.586; in experiment [18], 1.31; in [19], 0.241; in [20], 1.07. Also, the z-score in experiment [2] was -2.16. Besides, the composite Z-score in experiment [12] was 0.376 (inactive).

For `COCCOC(=O)N1C(=O)[C@@]2(c3cc(C#CCNC(N)=O)ccc31)[C@H](c1ccc(OCCO)cc1)N1[C@H](c3ccccc3)[C@H](c3ccccc3)OC(=O)[C@H]1[C@@H]2C(=O)N1CCc2cc(OC)c(OC)cc2C1`, the composite z-score in experiment [1] was 0.901; in experiment [3] it was 0.603; in experiment [4], 0.243; in experiment [5], 0.273; in [6], -0.148; in [7] it was -0.0035. Moreover, the composite z-score in experiment [8] was -0.0428; in experiment [9], 0.743; in experiment [10] it was 0.664; in experiment [11] it was -1.03; in experiment [13], 0.112; in experiment [14], -0.0349. The composite z-score in experiment [15] is 0.22; in experiment [16], 0.592; in experiment [17], 0.127; in experiment [18], 0.498; in experiment [19] it was 0.756; in [20] it was 0.878. The compound further displayed a z-score in experiment [2] of -0.966. The composite Z-score in experiment [12] was -0.0505 (inactive).

Consider `CC(C)(C)OC(=O)CC[C@]1(C(=O)N2CCCCC2)N=C(c2ccc(OCCCO)cc2)O[C@H]1c1ccccc1N=[N+]=[N-]`, for which the composite z-score in experiment [1] was 1.43; in experiment [3], 0.376; in experiment [4], 2.25; in experiment [5], 1.38; in [6] it was 0.152; in experiment [7], -0.385. The composite z-score in experiment [8] is 0.207; in experiment [9], 1.47; in experiment [10], 0.823; in experiment [11], 0.657; in experiment [13], 0.128; in experiment [14] it was -0.0391. Also, the composite z-score is 0.528 in experiment [15]; 2.05 in experiment [16]; -0.0995 in [17]; 1.25 in experiment [18]; -0.292 in experiment [19]; 1.19 in [20]. Besides, the z-score in experiment [2] worked out at 0.6. Moreover, the composite Z-score in [12] was 2.33 (inactive).

With `CC(C)c1ccc(NN2C(C(O)c3c(F)cccc3Cl)C=CC3C(=O)N(c4ccccc4)C(=O)C32)cc1` (stereo not given), the composite z-score in [1] is 1.23; in experiment [3] it was 0.0094; in experiment [4] it was 1.88; in [5], 0.98; in experiment [6], 0.136; in [7] it was 1.38. The composite z-score worked out at 1.94 in experiment [8]; 0.47 in experiment [9]; 1.81 in experiment [10]; 0.913 in [11]; 0.704 in experiment [13]; 0.395 in experiment [14]. Further, the composite z-score in experiment [15] was 0.187; in [16], 2.26; in experiment [17], 0.584; in experiment [18], 1.14; in experiment [19] it was -0.297; in experiment [20], 1.11. Moreover, the z-score in experiment [2] is -0.242. The composite Z-score in experiment [12] is -0.193 (inactive).

For `COc1ccc(C#Cc2ccc3c(c2)[C@]2(C(=O)N3)[C@H](C(=O)NC[C@H](O)c3ccccc3)[C@H]3C(=O)O[C@H](c4ccccc4)[C@H](c4ccccc4)N3[C@@H]2c2ccccc2OCCO)cc1`, the composite z-score in experiment [1] was 0.272; in experiment [3], 0.5; in experiment [4] it was 1.08; in experiment [5] it was 0.243; in experiment [6] it was 0.0229; in experiment [7], 0.232. Besides, the composite z-score in experiment [8] is 0.325; in [9], 0.967; in experiment [10], 1.22; in experiment [11] it was 0.566; in [13] it was 0.175; in experiment [14] it was -0.0157. Moreover, the composite z-score in experiment [15] stood at 0.575; in experiment [16] it was 1.8; in experiment [17] it was 1.03; in experiment [18] it was 1.29; in [19] it was 0.469; in [20], 1.14. For the same compound, the z-score in experiment [2] is -2.86. Moreover, the composite Z-score in [12] is 0.29 (inactive).
